Laboratory results: ChEMBL document CHEMBL1961873, “Compounds: GSK PKIS; Assays: Nanosyn kinase panel” (2012)
Several values for one entry are separate records, joined by “and”; a condition that tells them apart may be missing. Equal entries are not always repeated.

Tests used:
[1] = target: T1, Muscle, skeletal receptor tyrosine-protein kinase (Homo sapiens) (UniProt O15146); conditions: at 1 µM;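 also: reported value is the mean percent inhibition of MuSK kinase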
T1 sequence (whole entry): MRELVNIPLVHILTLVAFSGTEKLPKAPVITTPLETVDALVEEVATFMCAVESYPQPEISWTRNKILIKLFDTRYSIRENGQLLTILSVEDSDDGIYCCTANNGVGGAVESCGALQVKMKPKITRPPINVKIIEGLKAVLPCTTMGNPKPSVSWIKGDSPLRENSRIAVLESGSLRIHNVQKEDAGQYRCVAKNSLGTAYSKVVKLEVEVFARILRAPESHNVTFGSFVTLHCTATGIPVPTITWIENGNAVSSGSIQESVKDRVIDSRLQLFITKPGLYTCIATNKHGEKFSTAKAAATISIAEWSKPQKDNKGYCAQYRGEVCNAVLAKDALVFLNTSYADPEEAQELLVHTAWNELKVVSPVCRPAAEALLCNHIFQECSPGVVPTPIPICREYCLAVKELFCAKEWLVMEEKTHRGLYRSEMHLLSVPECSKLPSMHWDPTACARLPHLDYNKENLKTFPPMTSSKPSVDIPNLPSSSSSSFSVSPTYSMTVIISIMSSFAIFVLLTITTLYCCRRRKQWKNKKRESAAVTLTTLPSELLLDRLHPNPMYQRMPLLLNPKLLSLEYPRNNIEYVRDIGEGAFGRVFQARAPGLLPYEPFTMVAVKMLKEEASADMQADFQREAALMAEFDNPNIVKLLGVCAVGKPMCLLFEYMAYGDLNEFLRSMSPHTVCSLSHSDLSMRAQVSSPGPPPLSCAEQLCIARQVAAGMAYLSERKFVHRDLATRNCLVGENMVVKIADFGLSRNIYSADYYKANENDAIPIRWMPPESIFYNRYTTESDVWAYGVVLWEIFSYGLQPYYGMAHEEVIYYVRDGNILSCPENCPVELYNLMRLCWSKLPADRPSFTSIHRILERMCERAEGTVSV

[2] = target: Platelet-derived growth factor receptor alpha (Homo sapiens) (UniProt P16234); conditions: at 0.1 µM
[3] = target: Platelet-derived growth factor receptor alpha (Homo sapiens) (UniProt P16234); conditions: at 1 µM
[4] = system: Platelet-derived growth factor receptor alpha (Homo sapiens), P16234 [D842V]; conditions: at 0.1 µM
[5] = system: Platelet-derived growth factor receptor alpha (Homo sapiens), P16234 [D842V]; conditions: at 1 µM
[6] = system: Platelet-derived growth factor receptor alpha (Homo sapiens), P16234 [T674I]; conditions: at 0.1 µM
[7] = system: Platelet-derived growth factor receptor alpha (Homo sapiens), P16234 [T674I]; conditions: at 1 µM
[8] = system: Platelet-derived growth factor receptor alpha (Homo sapiens), P16234 [V561D]; conditions: at 0.1 µM
[9] = system: Platelet-derived growth factor receptor alpha (Homo sapiens), P16234 [V561D]; conditions: at 1 µM
[10] = target: Platelet-derived growth factor receptor beta (Homo sapiens) (UniProt P09619); conditions: at 0.1 µM
[11] = target: Platelet-derived growth factor receptor beta (Homo sapiens) (UniProt P09619); conditions: at 1 µM
[12] = target: Tyrosine-protein kinase FRK (Homo sapiens) (UniProt P42685); conditions: at 0.1 µM
[13] = target: Tyrosine-protein kinase FRK (Homo sapiens) (UniProt P42685); conditions: at 1 µM
[14] = target: Protein-tyrosine kinase 2-beta (Homo sapiens) (UniProt Q14289); conditions: at 0.1 µM
[15] = target: Protein-tyrosine kinase 2-beta (Homo sapiens) (UniProt Q14289); conditions: at 1 µM
[16] = target: Proto-oncogene tyrosine-protein kinase receptor Ret (Homo sapiens) (UniProt P07949); conditions: at 0.1 µM
[17] = target: Proto-oncogene tyrosine-protein kinase receptor Ret (Homo sapiens) (UniProt P07949); conditions: at 1 µM
[18] = system: Proto-oncogene tyrosine-protein kinase receptor Ret (Homo sapiens), P07949 [V804L]; conditions: at 0.1 µM
[19] = system: Proto-oncogene tyrosine-protein kinase receptor Ret (Homo sapiens), P07949 [V804L]; conditions: at 1 µM
[20] = system: Proto-oncogene tyrosine-protein kinase receptor Ret (Homo sapiens), P07949 [Y791F]; conditions: at 0.1 µM
Chain of Proto-oncogene tyrosine-protein kinase receptor Ret (Homo sapiens), P07949 [Y791F] (P07949 whole entry Y791F): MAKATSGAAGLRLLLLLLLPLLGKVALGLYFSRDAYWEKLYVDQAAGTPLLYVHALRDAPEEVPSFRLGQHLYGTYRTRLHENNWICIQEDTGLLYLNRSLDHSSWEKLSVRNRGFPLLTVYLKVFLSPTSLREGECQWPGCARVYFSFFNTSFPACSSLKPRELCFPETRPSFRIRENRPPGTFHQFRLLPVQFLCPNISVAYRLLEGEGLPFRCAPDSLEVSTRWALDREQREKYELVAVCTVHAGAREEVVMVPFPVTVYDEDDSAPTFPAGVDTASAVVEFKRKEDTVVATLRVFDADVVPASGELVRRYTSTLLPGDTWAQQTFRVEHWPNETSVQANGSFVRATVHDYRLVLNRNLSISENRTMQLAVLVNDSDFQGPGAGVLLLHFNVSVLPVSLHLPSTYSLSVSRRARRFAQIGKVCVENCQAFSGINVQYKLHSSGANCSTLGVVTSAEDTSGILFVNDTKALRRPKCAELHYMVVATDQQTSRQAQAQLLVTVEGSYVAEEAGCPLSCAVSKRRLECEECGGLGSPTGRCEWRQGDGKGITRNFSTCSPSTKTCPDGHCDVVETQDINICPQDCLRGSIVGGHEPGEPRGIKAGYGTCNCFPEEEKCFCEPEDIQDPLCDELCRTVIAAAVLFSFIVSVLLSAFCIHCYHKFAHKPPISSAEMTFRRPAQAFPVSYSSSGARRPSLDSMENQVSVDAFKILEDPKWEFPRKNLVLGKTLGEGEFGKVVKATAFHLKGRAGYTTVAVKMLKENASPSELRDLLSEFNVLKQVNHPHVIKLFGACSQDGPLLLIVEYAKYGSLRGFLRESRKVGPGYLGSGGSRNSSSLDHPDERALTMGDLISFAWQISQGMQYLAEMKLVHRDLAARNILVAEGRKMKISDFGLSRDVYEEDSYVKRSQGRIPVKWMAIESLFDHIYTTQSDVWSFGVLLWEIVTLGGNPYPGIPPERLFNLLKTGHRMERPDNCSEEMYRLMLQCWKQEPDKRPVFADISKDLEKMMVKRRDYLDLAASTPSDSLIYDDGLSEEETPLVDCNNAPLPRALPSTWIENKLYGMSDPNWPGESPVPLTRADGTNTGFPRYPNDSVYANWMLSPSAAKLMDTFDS

Chain of Platelet-derived growth factor receptor alpha (Homo sapiens), P16234 [V561D] (P16234 whole entry V561D): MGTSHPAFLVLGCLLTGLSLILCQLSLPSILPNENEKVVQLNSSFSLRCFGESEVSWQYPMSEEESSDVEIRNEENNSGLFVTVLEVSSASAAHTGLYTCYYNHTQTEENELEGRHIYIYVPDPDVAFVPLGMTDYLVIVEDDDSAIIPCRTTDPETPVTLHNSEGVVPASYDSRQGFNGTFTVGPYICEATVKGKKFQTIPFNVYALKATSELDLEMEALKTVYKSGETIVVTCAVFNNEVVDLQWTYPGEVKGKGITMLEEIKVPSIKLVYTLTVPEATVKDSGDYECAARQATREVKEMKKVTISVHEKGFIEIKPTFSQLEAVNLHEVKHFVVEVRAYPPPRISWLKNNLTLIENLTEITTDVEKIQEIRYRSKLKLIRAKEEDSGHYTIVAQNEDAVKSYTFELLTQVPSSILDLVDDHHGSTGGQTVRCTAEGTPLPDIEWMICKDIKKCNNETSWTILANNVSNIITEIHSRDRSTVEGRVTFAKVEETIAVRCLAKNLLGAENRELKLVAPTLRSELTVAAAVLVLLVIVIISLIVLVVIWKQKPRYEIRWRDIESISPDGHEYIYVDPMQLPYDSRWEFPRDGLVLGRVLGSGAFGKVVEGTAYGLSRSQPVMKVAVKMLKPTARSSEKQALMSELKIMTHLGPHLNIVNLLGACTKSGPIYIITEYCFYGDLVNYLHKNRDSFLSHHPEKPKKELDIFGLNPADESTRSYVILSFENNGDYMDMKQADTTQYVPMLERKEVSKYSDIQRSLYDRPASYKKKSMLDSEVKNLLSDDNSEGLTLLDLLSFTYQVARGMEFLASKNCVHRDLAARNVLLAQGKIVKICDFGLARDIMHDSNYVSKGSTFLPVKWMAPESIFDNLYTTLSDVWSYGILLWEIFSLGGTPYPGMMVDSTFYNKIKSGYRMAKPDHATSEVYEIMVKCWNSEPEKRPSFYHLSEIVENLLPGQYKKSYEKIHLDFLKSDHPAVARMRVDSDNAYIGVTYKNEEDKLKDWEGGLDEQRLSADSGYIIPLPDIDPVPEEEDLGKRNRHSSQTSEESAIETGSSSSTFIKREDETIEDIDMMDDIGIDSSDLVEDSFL
Chain of Proto-oncogene tyrosine-protein kinase receptor Ret (Homo sapiens) (P07949 whole entry): as the sequence (P07949 whole entry Y791F) above, with F791Y counted along it
Chain of Platelet-derived growth factor receptor alpha (Homo sapiens) (P16234 whole entry): as the sequence (P16234 whole entry V561D) above, with D561V counted along it
Chain of Tyrosine-protein kinase FRK (Homo sapiens) (P42685 whole entry): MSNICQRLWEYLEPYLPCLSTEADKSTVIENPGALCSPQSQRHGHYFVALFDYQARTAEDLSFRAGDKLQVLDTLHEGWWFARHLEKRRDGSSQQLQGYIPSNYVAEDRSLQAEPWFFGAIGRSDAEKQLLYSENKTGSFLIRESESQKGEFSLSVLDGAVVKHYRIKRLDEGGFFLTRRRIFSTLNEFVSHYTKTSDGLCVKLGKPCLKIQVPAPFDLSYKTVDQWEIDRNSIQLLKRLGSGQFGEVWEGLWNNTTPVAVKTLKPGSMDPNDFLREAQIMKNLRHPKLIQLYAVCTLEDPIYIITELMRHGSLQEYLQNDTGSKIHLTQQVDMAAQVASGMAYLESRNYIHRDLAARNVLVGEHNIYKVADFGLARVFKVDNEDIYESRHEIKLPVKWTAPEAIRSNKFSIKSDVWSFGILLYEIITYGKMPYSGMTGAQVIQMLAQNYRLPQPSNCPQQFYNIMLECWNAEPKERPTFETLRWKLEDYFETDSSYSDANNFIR

Cc1cc(O)cc(C)c1/C=C/c1cncc(C(N)=O)c1
inhibition [1]: 3.91% | inhibition [2]: 13% | inhibition [3]: 39.4% | inhibition [4]: 3.88% | inhibition [5]: 16.3% | inhibition [6]: 4.15% | inhibition [7]: 4.33% | inhibition [8]: 21% | inhibition [9]: 55.5% | inhibition [10]: 9.04% | inhibition [11]: 42% | inhibition [12]: 2.65% | inhibition [13]: 14.2% | inhibition [14]: 8.94% | inhibition [15]: 8.75% | inhibition [16]: 3.99% | inhibition [17]: 8.88% | inhibition [18]: 0.84% | inhibition [19]: 4.4% | inhibition [20]: 3.94%

CS(=O)(=O)CCNCc1ccc(-c2ccc3ncnc(Nc4ccc(OCc5ccccc5)cc4)c3c2)o1
inhibition [1]: 1.04% | inhibition [2]: 4.6% | inhibition [3]: 10.4% | inhibition [4]: 3.6% | inhibition [5]: 3.61% | inhibition [6]: 3.14% | inhibition [7]: 4.61% | inhibition [8]: 5.39% | inhibition [9]: 7.8% | inhibition [10]: 3% | inhibition [11]: 4.72% | inhibition [12]: 0.38% | inhibition [13]: 0.96% | inhibition [14]: 7.76% | inhibition [15]: 6.51% | inhibition [16]: 2.99% | inhibition [17]: 9.8% | inhibition [18]: 3.01% | inhibition [19]: 11.9% | inhibition [20]: 3.34%

CCn1c(-c2nonc2N)nc2cncc(C(=O)NCCNC)c21
inhibition [1]: -0.23% | inhibition [2]: 5.61% | inhibition [3]: 14.2% | inhibition [4]: 4.53% | inhibition [5]: 7.01% | inhibition [6]: 3.41% | inhibition [7]: 11.4% | inhibition [8]: 3.13% | inhibition [9]: 5.82% | inhibition [10]: 16.2% | inhibition [11]: 12.4% | inhibition [12]: 3.22% | inhibition [13]: 3.52% | inhibition [14]: 4.6% | inhibition [15]: 8.62% | inhibition [16]: 6.45% | inhibition [17]: 7.16% | inhibition [18]: 4.21% | inhibition [19]: 17.1% | inhibition [20]: 7.45%

COc1ccc(Nc2ncc(-c3ccccc3)o2)cc1OC
inhibition [1]: 19.2% | inhibition [2]: 25.9% | inhibition [3]: 68.6% | inhibition [4]: 5.83% | inhibition [5]: 28.4% | inhibition [6]: 42.2% | inhibition [7]: 94.4% | inhibition [8]: 48.8% | inhibition [9]: 77% | inhibition [10]: 25.5% | inhibition [11]: 68% | inhibition [12]: -0.09% | inhibition [13]: 4.33% | inhibition [14]: -5.6% | inhibition [15]: 1.04% | inhibition [16]: 6.8% | inhibition [17]: 23.1% | inhibition [18]: 4.53% | inhibition [19]: 17.1% | inhibition [20]: 6.85%

CS(=O)(=O)CCNCc1ccoc1-c1ccc2ncnc(Nc3ccc(OCc4ccccc4)cc3)c2c1
inhibition [1]: 3.07% | inhibition [2]: 7.98% | inhibition [3]: 15.1% | inhibition [4]: -0.69% | inhibition [5]: 2.14% | inhibition [6]: 4.43% | inhibition [7]: 8.96% | inhibition [8]: 1.67% | inhibition [9]: 7.53% | inhibition [10]: 0.39% | inhibition [11]: 5.15% | inhibition [12]: -0.85% | inhibition [13]: 0.98% | inhibition [14]: 0.12% | inhibition [15]: 1.57% | inhibition [16]: 3.73% | inhibition [17]: 0.18% | inhibition [18]: 8.41% | inhibition [19]: 9.53% | inhibition [20]: 4.19%

Fc1ccc(Nc2nccc(-c3c(-c4ccc(C(F)(F)F)cc4)nn4ncccc34)n2)cc1F
inhibition [1]: 2.81% | inhibition [2]: 8.86% | inhibition [3]: 7.72% | inhibition [5]: 4.26% | inhibition [6]: 4.35% | inhibition [7]: 6.66% | inhibition [8]: 3.46% | inhibition [9]: 2.39% | inhibition [10]: 2.15% | inhibition [11]: 3.62% | inhibition [12]: 0.45% | inhibition [13]: 0.39% | inhibition [14]: 4.12% | inhibition [15]: 9.36% | inhibition [16]: 4% | inhibition [17]: 6.84% | inhibition [18]: 1.24% | inhibition [19]: -1.13% | inhibition [20]: 5.34%

O=C1Nc2ccccc2/C1=C1\CCc2cc(O)ccc21
inhibition [1]: 32.1% | inhibition [2]: 23% | inhibition [3]: 63.2% | inhibition [4]: 7.24% | inhibition [5]: 34.7% | inhibition [6]: 45.7% | inhibition [7]: 97.7% | inhibition [8]: 32.4% | inhibition [9]: 64.8% | inhibition [10]: 11.3% | inhibition [11]: 47.9% | inhibition [12]: 2.6% | inhibition [13]: 3.64% | inhibition [14]: 18.3% | inhibition [15]: 44% | inhibition [16]: 23% | inhibition [17]: 66.3% | inhibition [18]: 36.1% | inhibition [19]: 73.6% | inhibition [20]: 25.8%

N#Cc1ccc2c(-c3ccnc(NC4CC4)n3)c(-c3ccc(F)cc3)nn2c1
inhibition [1]: -0.28% | inhibition [2]: 2.76% | inhibition [3]: 11.6% | inhibition [4]: -0.1% | inhibition [5]: 6.91% | inhibition [6]: 6.42% | inhibition [7]: 6.15% | inhibition [8]: 1.97% | inhibition [9]: 8.16% | inhibition [10]: 2.34% | inhibition [11]: 16.8% | inhibition [12]: 1.44% | inhibition [13]: 0.3% | inhibition [14]: -1.69% | inhibition [15]: 0.44% | inhibition [16]: 5.41% | inhibition [17]: 8.1% | inhibition [18]: 3.66% | inhibition [19]: 2.65% | inhibition [20]: 4.65%

c1ccc(-c2n[nH]cc2-c2ccnc(-c3ccc(OCCn4ccnc4)cc3)c2)nc1
inhibition [1]: 4.35% | inhibition [2]: 14.2% | inhibition [3]: 64.6% | inhibition [4]: 23.5% | inhibition [5]: 76.1% | inhibition [6]: 6.06% | inhibition [7]: 6.32% | inhibition [8]: 17.8% | inhibition [9]: 57% | inhibition [10]: 15.3% | inhibition [11]: 65.6% | inhibition [12]: 1.69% | inhibition [13]: 2.79% | inhibition [14]: 2.99% | inhibition [15]: 3.76% | inhibition [16]: 2% | inhibition [17]: 9.49% | inhibition [18]: 2.75% | inhibition [19]: 13.2% | inhibition [20]: 2.44%

CC1=C(C(=O)Nc2ccc3[nH]ncc3c2)C(c2ccc(F)cc2)N=C(c2ccc(C(F)(F)F)nc2)N1 (centres undefined)
inhibition [1]: 5.28% | inhibition [2]: 6.34% | inhibition [3]: 8.66% | inhibition [4]: 2.97% | inhibition [5]: 3.35% | inhibition [6]: 3.34% | inhibition [7]: 4.17% | inhibition [8]: 3.03% | inhibition [9]: 3.17% | inhibition [10]: 1.04% | inhibition [11]: 5.78% | inhibition [12]: -0.24% | inhibition [13]: 1.73% | inhibition [14]: 6.19% | inhibition [15]: 8.2% | inhibition [16]: 7.82% | inhibition [17]: 38.6% | inhibition [18]: 5.19% | inhibition [19]: 26.6% | inhibition [20]: 9.49%

CN(c1ccc(NC(=O)NCCN2CCOCC2)cc1)c1ccnc(Nc2ccc(CS(C)(=O)=O)cc2)n1
inhibition [1]: 8.61% | inhibition [2]: 51.8% | inhibition [3]: 84.4% | inhibition [4]: 2.7% | inhibition [5]: 28.6% | inhibition [6]: 63.9% | inhibition [7]: 95% | inhibition [8]: 61.6% | inhibition [9]: 90.1% | inhibition [10]: 33.7% | inhibition [11]: 77.1% | inhibition [12]: 1.69% | inhibition [13]: 0.89% | inhibition [14]: 11.2% | inhibition [15]: 57.8% | inhibition [16]: 16.5% | inhibition [17]: 58.5% | inhibition [18]: 13.2% | inhibition [19]: 48.9% | inhibition [20]: 29.1%

NC(=O)c1ccc2c(-c3ccnc(NCCCO)n3)c(-c3ccc(F)cc3)nn2c1
inhibition [1]: 2.08% | inhibition [2]: 5.5% | inhibition [3]: 16.9% | inhibition [4]: 4.25% | inhibition [5]: 8.75% | inhibition [6]: 6.06% | inhibition [7]: 6.59% | inhibition [8]: 4.18% | inhibition [9]: 14.3% | inhibition [10]: 4.83% | inhibition [11]: 18.2% | inhibition [12]: 4.1% | inhibition [13]: 3.97% | inhibition [14]: 17.1% | inhibition [15]: 12.2% | inhibition [16]: 5.55% | inhibition [17]: 16.6% | inhibition [18]: 1.73% | inhibition [19]: 4.71% | inhibition [20]: 6.62%

Nc1nonc1-c1nc2cnccc2n1C1CC1
inhibition [1]: 8.16% and 1.56% | inhibition [2]: 15.3% and 5.54% | inhibition [3]: 18.8% and 15.6% | inhibition [4]: 4.39% and 4.32% | inhibition [5]: 16.4% and 18.7% | inhibition [6]: 6.49% and 5.23% | inhibition [7]: 20.2% and 20.4% | inhibition [8]: 4.47% and 2.61% | inhibition [9]: 14% and 12.1% | inhibition [10]: 10.2% and 2.99% | inhibition [11]: 26.9% and 22.4% | inhibition [12]: 3.06% and 1.01% | inhibition [13]: 1.87% and 3.49% | inhibition [14]: 9.52% and 11.2% | inhibition [15]: 8.23% and 11.7% | inhibition [16]: 4.13% and 4.16% | inhibition [17]: 10.6% and 0.77% | inhibition [18]: 4.79% and 3.57% | inhibition [19]: 9.45% and 6.56% | inhibition [20]: 6.44% and 5.27%
